Reference: PubChem BioAssay (EPA / NIEHS)
Some compounds were tested as several samples or in several runs, with calls that do not always agree. Active and inactive are the calls of the source. The calls were made as follows: active = hit-call score of the fitted dose curve at least 0.9, where 1 is the maximum; inactive = score below 0.9.

read-out: flavin-containing dimethylaniline monooxygenases 3 (FMO3), FMO3 (gene 2328); assay: LTEA_HepaRG_FMO3: Life Technologies and Expression Analysis (LTEA) Assay for flavin-containing dimethylaniline monooxygenases 3 (FMO3) using HepaRG (AID 2283453); details: mRNA level, 48 h; actives raise or lower the signal;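 as to AC50: FMO3 transcript by TaqMan qRT-PCR normalized to ACTB GAPDH and POLR2A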
Procedure: LTEA_HepaRG is a cell based, multiplexed-readout assay that uses HepaRG, a human liver cell line, with measurements taken at 48 hours after chemical dosing on a 96-well plate.LTEA_HepaRG_FMO3 is one of 102 assay component(s) measured in the LTEA HepaRG cell culture assay. It is a marker of NR mediated metabolism.Data from the assay component LTEA_HepaRG_FMO3 was analyzed into 1 endpoint. This assay endpoint, LTEA_HepaRG_FMO3, was analyzed with bidirectional fitting relative to DMSO as the negative control and baseline of activity. Using a type of inducible reporter, measures of mRNA induction for gain or loss-of-signal activity can be used to understand regulation of transcription factor activity. To generalize the intended target to other relatable targets, this assay endpoint is annotated to the oxidoreductase intended target family, where the subfamily is […].
A total of 1060 chemcials from the ToxCast library were tested in eight-point concentration-response experiments. Cell culture and cytotoxicity assays were conducted at Thermo Fisher Scientific's Custom Services facility (Madison, WI). A single lot of human HepaRG cells (Thermo Fisher Scientific, Frederick, MD) was used for the cell culture experiments. 96-well format collagen type I coated plates of human HepaRG cells were prepared using established methods. Briefly, cryopreserved HepaRG cells were thawed, plated at a density of approximately 100,000 cells/well in HepaRG Thaw, Plate, and General Purpose media (HPRG770, Thermo Fisher Scientific), and incubated for 48 hours. 0.5% DMSO was selected as vehicle control to balance the requisite need of DMSO in HepaRG cultures to maintain differentiation (for example, baseline metabolism, proportions of hepatocytes vs. cholangiocytes), while enabling further hepatic receptor pathway activation (for example, PXR and CAR) in response to chemical exposure. 48 hours after plating, the culture medium was replaced with HepaRG Serum-Free Incudtion Media. Cells were exposed to each test chemical in duplicate and maintained in CO2 incubators for another 48 hours. Chemical plates were thawed to room temperature and 200x concentrations of treatment groups were prepared. 8-point conentration-reponse curves were made with the highest exposure at 100 uM, followed by half-log dilutions, all in 0.5% DMSO. Each test plate contained variouse controls, induction positive controls (1mM phenobarbital), cytotoxicity positive controls ([…] aflatoxin B1), vehicle controls (0.5% DMSO), and total lysis controls (0.5% DMSO). Cell morphology images were taken using an Essen IncuCyte FLR automated microscope, with six 96-well plates imaged in about 24 minutes. Images were captured and exported and JPEG files. Spent culture media was transfered to black-well plates for the LDH assay, and remaining media was sorted at -80 C for later use. Cells were treated with RLT buffer and frozen until shipped for gene expression analysis. Total RNA was isolated from the cell suspension in 75 uL of Buffer RLT (Qiagen, Germantown, MD 20874) by Quintiles/Expression Analysis (Durham, NC) using a custom isolation procedure. Total RNA from each plate well was transferred to a preamplification plate. Fluidigm's 96.96 Dynamic ArrayTM (Fluidigm, Amsterdam, the Netherlands) technology was used for gene expression analyses by quantitative reverse transcription polymerase chain reaction (qRT-PCR, performed by Quintiles/Expression Analysis, Durham, NC)89. Standard TaqManTM Assays (Applied Biosystems/ThermoFisher Scientific, Foster City, CA) were used to assess the expression of 93 genes selected based on their selectivity and sensitivity to important hepatic receptors known to be modulated by environmental chemicals; importance in human hepatocyte functionality; and hepatotoxicity. […]

| Compound | outcome | AC50 |
| --- | --- | --- |
| CCON=C(CC)C1=C(O)CC(c2c(C)cc(C)cc2C)CC1=O (stereo not given) | inactive |  |
| CC1=C(C(=O)Nc2ccccc2)SCCO1 |  | 50 µM (active) |
| Cc1c(F)c(F)c(COC(=O)C2C(/C=C(\Cl)C(F)(F)F)C2(C)C)c(F)c1F (stereo not given) | inactive |  |
| CCCCOC(=O)c1ccccc1C(=O)OCCCC | inactive |  |
| O=C(Nc1ccccc1)Nc1ccnc(Cl)c1 |  | 69 µM (active) |
| CCCCNC(=O)n1c(NC(=O)OC)nc2ccccc21 | inactive |  |
| CCc1nn(C)c(C(=O)NCc2ccc(C(C)(C)C)cc2)c1Cl |  | 14.2 µM (active) |
| COP(=S)(OC)Oc1nc(Cl)c(Cl)cc1Cl | inactive |  |
| C#CCOS(=O)OC1CCCCC1Oc1ccc(C(C)(C)C)cc1 (stereo not given) |  | 27.2 µM (active) |
| O=C(O)COc1nc(Cl)c(Cl)cc1Cl | inactive |  |
| C=CCC1=C(C)C(OC(=O)C2C(C=C(C)C)C2(C)C)CC1=O (stereo not given) | inactive | 80.2 µM (active) |
| CC(C)Oc1cc(-n2nc(C(C)(C)C)oc2=O)c(Cl)cc1Cl |  | 61.5 µM (active) |
| COC(=O)N(OC)c1ccccc1COc1ccn(-c2ccc(Cl)cc2)n1 |  | 75.7 µM (active) |
| CNC(=O)ON=CC(C)(C)SC | inactive |  |
| N#Cc1nn(-c2c(Cl)cc(C(F)(F)F)cc2Cl)c(N)c1S(=O)C(F)(F)F (stereo not given) |  | 54.9 µM (active) |
| CCCCC(CC)COC(=O)c1ccccc1C(=O)OCC(CC)CCCC (stereo not given) | inactive |  |
| C=CC1(C)OC(=O)N(c2cc(Cl)cc(Cl)c2)C1=O (stereo not given) | inactive |  |
| Cc1cc(Cl)ccc1OCC(=O)O | inactive |  |
| COC(=O)C(C)Oc1ccc(Oc2ccc(Cl)cc2Cl)cc1 (stereo not given) | inactive |  |
| COC(=O)C=C(C)OP(=O)(OC)OC | inactive |  |

| Compound | outcome | AC50 |
| --- | --- | --- |
| N#Cc1cc(Br)c(O)c(Br)c1 |  | 12.7 µM (active) |
| COc1nc(NC(C)C)nc(NC(C)C)n1 | inactive |  |
| OC(c1ccc(Cl)cc1)(c1cncnc1)c1ccccc1Cl (stereo not given) |  | 77.8 µM (active) |
| CCCC1COC(Cn2cncn2)(c2ccc(Cl)cc2Cl)O1 (stereo not given) |  | 34.6 µM (active) |
| CON(C)C(=O)Nc1ccc(Cl)c(Cl)c1 |  | 50 µM (active) |
| CCNc1nc(Cl)nc(NC(C)C)n1 | inactive |  |
| Fc1ccc(Oc2ccnc3cc(Cl)cc(Cl)c23)cc1 |  | 85.8 µM (active) |
| N#CC(CCc1ccc(Cl)cc1)(Cn1cncn1)c1ccccc1 (stereo not given) |  | 72.9 µM (active) |
| CC(C)C1(C)N=C(c2nc3ccccc3cc2C(=O)O)NC1=O (stereo not given) | inactive |  |
| CCOC(=O)C(Cl)Cc1cc(-n2nc(C)n(C(F)F)c2=O)c(F)cc1Cl (stereo not given) | inactive |  |
| CCOc1cc(Oc2ccc(C(F)(F)F)cc2Cl)ccc1[N+](=O)[O-] |  | 50 µM (active) |
| C=CCC1=C(C)[C@@H](OC(=O)[C@@H]2[C@@H](C=C(C)C)C2(C)C)CC1=O | inactive |  |
| CCNc1nc(Cl)nc(NCC)n1 | inactive |  |
| COP(N)(=O)SC (stereo not given) | inactive |  |
| CC(C)(C)c1ccc(CSc2cnn(C(C)(C)C)c(=O)c2Cl)cc1 |  | 2.68 µM (active) |
| O=C(O)c1nc(Cl)ccc1Cl | inactive |  |
| CC1COC(Cn2cncn2)(c2ccc(Oc3ccc(Cl)cc3)cc2Cl)O1 (stereo not given) |  | 22.2 µM (active) |
| COc1ccc(C(c2ccc(OC)cc2)C(Cl)(Cl)Cl)cc1 |  | 79.5 µM (active) |
| CN(C)C(=S)SSC(=S)N(C)C | inactive |  |
